Results on nine compounds are retold here after PubChem BioAssay.

The source made the active and inactive calls.

The experiment is described as follows: yeast growth modulation, basal conditions, primary screen, YJM789 clinical isolate, OD600, 24 h (AID 1089).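 Further: growth of clinical yeast isolate S. cerevisiae YJM 789 seeded 1000 cells per well; test concentration not given here.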 To be noted: S. cerevisiae YJM789 growth, higher = more signal, called active from +8 up or from −8 down.
On to `CC(C)(C)OC(=O)CC[C@@]1(C(=O)NCc2ccccc2)N=C(c2ccc(OCCCO)cc2)O[C@@H]1c1ccccc1N=[N+]=[N-]`, for which the z-score is 0.704 (inactive). `CCC(CC)C(O)C1C=CC2C(=O)N(c3ccccc3)C(=O)C2N1Nc1ccc(C(C)C)cc1` (centres undefined): the z-score is 0.727 (inactive).

With `C[C@H]1NC(=O)[C@@]23C(=O)N[C@@H](Cc4ccccc4)C2[C@H](C)[C@@]2(C)O[C@H]2C3/C=C/C/C=C\CNC(=O)[C@H](Cc2ccccc2)NC1=O` (some centres undefined), the z-score is 0.907 (inactive). The same measure for `COCCOC(=O)N1C(=O)[C@@]2(c3cc(C#CC4=CCCCC4)ccc31)[C@H](C(N)=O)[C@H]1C(=O)O[C@H](c3ccccc3)[C@H](c3ccccc3)N1[C@@H]2c1ccccc1OCCO`: 0.908 (inactive); for `CCOC(=O)C[C@H]1[C@H](OC(=O)c2cc3ccccc3oc2=O)[C@@H](NC(=O)c2ccc(-c3ccccc3)cc2)c2cc(OCCCO)ccc2N1C(=O)c1ccc2ccccc2n1`: 0.443 (inactive). Next, `COC(=O)[C@@]1(Cc2ccc(F)cc2)[C@H]2c3cc(C(=O)N(C)C)n(Cc4cc(F)cc5c4OCOC5)c3C[C@H]2CN1C(=O)c1ccccc1`: -1.23 (inactive); `COC(=O)[C@@]1(Cc2ccccc2)[C@@H]2C(=CC(=O)[C@H]2CC(=O)C(=O)N(C)C)CN1C(=O)c1ccccc1`: -1.06 (inactive); `CN1C(=O)C2C=CC(C(O)c3ccc(F)cc3)N(Nc3ccccc3)C2C1=O` (centres undefined): 0.397 (inactive). Next, `CCCC[C@@H]1C[C@H]1[C@@H](NC(=O)c1ccccc1)c1ccc(C(F)(F)F)cc1`: 0.82 (inactive).
